Compound activity: PubChem, several laboratories
STAT1 inh = inhibitors of IFN-gamma induced STAT1 signaling; NIH 3T3 STAT1-luciferase reporter, luminescence; inhibition, % at 5.5 µM; 200,000 tested, 0.35% active; AID 920;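 active = inhibition above a set limit, the mean inhibition across all tested compounds plus 3 SD, cut at about 34% in these data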;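 also: 0% = IFN-gamma with DMSO and 100% = IFN-gamma with 300 µM nifuroxazide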
PPC-1+TRAIL kill = compounds killing PPC-1 cancer cells with TRAIL present (potentiator screen, no TRAIL-free arm). 220,000 tested, 0.41% active. cell killing (% activity), % at 4 µM or 5 µM. PPC-1 cells + TRAIL, ATPLite viability luminescence;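 active = cell killing above 50% in the first pass at 4 µM, then a duplicate retest at 5 µM averaging 50% or more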;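 also: plate controls were cells with TRAIL plus DMSO for no effect and medium-only wells lacking cells for full effect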
C8 TRAIL sens = sensitizes caspase-8 expressing cells to TRAIL; NB7+C8 cells + TRAIL, ATPlite viability luminescence; inhibition (viability loss, TRAIL sensitization), % at 10 µM; 360,000 tested, 1% active; AID 624354;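 active = compounds causing at least 50% loss of cell viability in the single-dose screen, relative to plate controls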
STAT3 blocker = reduces IL-6 driven STAT3 reporter signal; U3A cells, IL-6 STAT3-luciferase reporter, luminescence; host cell line lacks STAT1; inhibition, % at 5.5 µM; 190,000 tested, 0.89% active;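 active = inhibition above the mean inhibition across all screened compounds plus 3 SD, cut at about 44% in these data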;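 also: 0% = DMSO only wells and 100% = 100 µM nifuroxazide control wells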
HSF1 inhib = HSF1 inhibition. NIH3T3-HGL HSE-luciferase, MG132-induced, luminescence 8 h; hits give low values. activity change, negative = inhibition, % at 7.5 µM (by protocol). 300,000 tested, 0.77% active;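 active = more than half of replicate wells show activity change below -50%, luminescence cut by over half; inconclusive = some wells, but at most half, below -50%; inactive = no replicate well below -50%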;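 also: luciferase reports HSF-1 transcriptional activity via heat shock element; 0% = median of DMSO wells and -100% = zero luminescence signal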
HSP90 refold inh = HSP90 refolding inhibition in rabbit reticulocyte lysate; luciferase refolding luminescence, 3 h; inhibition, % at 5.6 µM; 290,000 tested, 0.91% active; AID 1789;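 active = inhibition above the screen-wide mean plus 3 SD, computed separately per campaign, cut at about 16% in these data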;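 also: 0% = DMSO wells and 100% = 60 µM geldanamycin wells; inhibitors lower the luminescence because luciferase stays unfolded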
HSP90 inh confirm = confirmation of HSP90 inhibitors; shares compounds with HSP90 refold inh; rabbit reticulocyte lysate, luciferase refolding luminescence, 3 h; inhibition, % at 5.9 µM; 2,300 tested, 64% active; in the data active = inhibition above about 18%;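 also: 0% = vehicle wells and 100% = reference inhibitor wells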
FLuc counter = firefly luciferase inhibition, HSP90 counter-screen. shares compounds with HSP90 refold inh. purified native firefly luciferase, luminescence. inhibition, % at 5.9 µM. 2,300 tested, 48% active;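 active = inhibition above the mean inhibition of all tested sample wells plus 3 SD, cut at about 10% in these data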;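 also: 0% = DMSO with luciferase and 100% = wells lacking luciferase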
Target sequence (P08659 whole entry, looked up): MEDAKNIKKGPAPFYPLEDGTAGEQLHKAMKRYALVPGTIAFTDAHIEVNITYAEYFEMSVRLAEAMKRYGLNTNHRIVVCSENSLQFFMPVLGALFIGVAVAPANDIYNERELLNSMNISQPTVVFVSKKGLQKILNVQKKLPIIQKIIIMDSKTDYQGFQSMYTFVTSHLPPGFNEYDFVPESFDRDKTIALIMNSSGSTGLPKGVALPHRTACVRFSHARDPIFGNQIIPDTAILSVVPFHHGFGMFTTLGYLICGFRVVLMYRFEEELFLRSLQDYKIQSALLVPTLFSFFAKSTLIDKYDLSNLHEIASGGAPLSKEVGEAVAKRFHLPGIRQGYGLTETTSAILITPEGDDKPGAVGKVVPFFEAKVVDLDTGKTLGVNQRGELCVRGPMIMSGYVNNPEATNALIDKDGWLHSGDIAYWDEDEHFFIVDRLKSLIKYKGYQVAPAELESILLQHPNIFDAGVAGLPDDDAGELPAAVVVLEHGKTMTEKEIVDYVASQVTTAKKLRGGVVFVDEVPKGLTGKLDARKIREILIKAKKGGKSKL
* = called active by the depositor; ? = inconclusive; · = no result given. Only some compounds are listed: those with a hit (about 2.4% of all), similar ones and a draw of the others.

SMILES | STAT1 inh | PPC-1+TRAIL kill | C8 TRAIL sens | STAT3 blocker | HSF1 inhib | HSP90 refold inh | HSP90 inh confirm | FLuc counter
CCOC(=O)N1CCN(C(=O)c2ccc3nc(N4CCCCC4)sc3c2)CC1 | 2 | -12 | -10 | -2 | 0 | 22* | 23* | -6
COc1ccc(C2CC(c3cccs3)=NN2C(=O)CSC2=NN3CCCC(=O)N=C3S2)cc1 (stereo not given) | 5 | 14 | 27 | 6 | 7 | 1 | · | ·
COc1cc(/C=N/N=C(N)N)ccc1OCc1ccc(Cl)cc1 | 0 | 12 | 36 | 39 | -38 | 5 | · | ·
Cc1ccc(C(=O)OCC(=O)c2cc(C)n(CC3CCCO3)c2C)cc1 (stereo not given) | -48 | 17 | 32 | -1 | -39 | 32* | 35* | 32*
Cc1cc(C)c(C(=O)COC(=O)c2cccc(S(=O)(=O)N3CCOCC3)c2)cc1C | · | · | 0 | · | · | · | · | ·
CCOC(=O)c1cnc(-c2ccccc2)nc1N1CCOCC1 | 3 | 10 | 4 | 10 | -9 | 3 | · | ·
O=C(COc1ccc(Cl)cc1Cl)NC(=O)NC1CCCC1 | · | · | -1 | · | · | · | · | ·
c1ccc(-c2nnc(-c3ccccn3)nc2NC2CCCCC2)cc1 | -3 | 2 | 11 | 7 | -42 | 22* | 16* | -12
CCCS(=O)(=O)NC(=O)C1(C)CCN(C(=O)c2ccnc(Cl)c2)C1 (stereo not given) | · | · | -14 | · | · | · | · | ·
CCOc1ccccc1Nc1nc(-c2sc(NC(=O)c3cccc(Cl)c3)nc2C)cs1 | -14 | 2 | 2 | 1 | 16 | 73* | 33* | -5
O=C(O)CSc1nnc(CSc2nc3ccccc3s2)n1-c1ccccc1 | 0 | 4 | 10 | -8 | 0 | -4 | · | ·
Cc1cc(/C=C2\SC(=O)N(C)C2=O)c(C)n1-c1ccc(O)cc1 | · | · | 27 | · | -70* | 48* | 64* | 63*
CCCOc1ccc(C(=O)Nc2nc(C)c(Cc3ccc4c(c3)OCO4)s2)cc1 | -11 | -2 | 2 | 0 | -1 | 24* | 3 | -12
C[C@H]1CCCCO[C@H](CN(C)CC2CCCCC2)[C@@H](C)CN([C@@H](C)CO)C(=O)c2cc(NS(=O)(=O)c3ccccc3)ccc2O1 | · | · | 6 | · | · | · | · | ·
COc1ccc(C(=O)O)cc1S(=O)(=O)N1CCN(c2ccccn2)CC1 | · | · | -1 | · | 11 | 17* | -7 | -13
COc1ccccc1NC(=O)C(C)Sc1nnc2ccccn12 (stereo not given) | · | · | 3 | · | · | · | · | ·
COc1cccc(-c2cc3nc(NCc4ccccc4F)n(C)c(=O)c3s2)c1 | · | · | 1 | · | · | · | · | ·
Cc1ccc(C(=O)C2=C(O)C(=O)N(Cc3cccnc3)C2c2ccc(Cl)cc2)o1 (stereo not given) | · | · | -7 | · | 1 | 1 | · | ·
O=S(=O)(Nc1ccc(C(O)(C(F)(F)F)C(F)(F)F)cc1)c1cccc2cccnc12 | · | · | 17 | · | · | · | · | ·
CCN(CC)C(=O)C1=C(C)N(CCC2=CCCCC2)C(=O)C(CC(=O)NCc2cccs2)C1 (stereo not given) | · | · | 4 | · | · | · | · | ·
O=C(N/N=C\c1cn[nH]c1-c1ccccc1)c1cccnc1 | -10 | 11 | 12 | -1 | -2 | -1 | · | ·
CCOc1cccc2sc(NN)nc12 | -1 | 2 | 5 | -4 | · | -1 | · | ·
COC(=O)c1ccc(/C=N/Nc2nc(-c3ccccc3)cs2)cc1 | -6 | 18 | -10 | -3 | 0 | 1 | · | ·
COc1ccc(-c2noc(C3CCCN(C(=O)Nc4ccccc4F)C3)n2)cc1 (stereo not given) | -17 | 12 | -6 | 15 | -16 | 27* | -3 | -11
CCn1c2c(c3cc(C(=O)O)ccc31)CCCC2=O | -2 | 23 | -9 | -5 | -5 | 2 | · | ·
SMILES | STAT1 inh | PPC-1+TRAIL kill | C8 TRAIL sens | STAT3 blocker | HSF1 inhib | HSP90 refold inh | HSP90 inh confirm | FLuc counter
O=C(CN1C(=O)c2ccccc2S1(=O)=O)c1ccccc1Cl | · | · | 46 | · | ? | 53* | 76* | -15
COc1ccc(-c2ncn(CCC#N)c2[N+](=O)[O-])cc1 | 1 | 19 | -1 | 6 | 0 | 0 | · | ·
C[n+]1cccc2c(Br)ccc([O-])c21 | · | 4 | -1 | · | -2 | 19* | 3 | -2
CCc1ccccc1N(CC(=O)N1CCCC1)S(C)(=O)=O | · | · | 2 | · | -56* | 22* | -3 | -2
CCCCOC(=O)CSc1nc(N)c(C#N)c(-c2ccc(OC)cc2)c1C#N | 1 | 8 | 1 | 10 | -13 | 25* | 5 | -6
NC(=O)c1ccc(NC(=O)COC(=O)C2(c3ccccc3F)CCCC2)cc1 | 6 | 10 | -5 | 18 | 3 | -7 | · | ·
O=C(NC(=S)Nc1cccc2c(O)cccc12)c1ccccc1[N+](=O)[O-] | · | · | -11 | · | -18 | 35* | 9 | 4
COc1cccc(C2Nc3ccccc3NC3=C2C(=O)CC(C)(C)C3)c1 (stereo not given) | · | · | -17 | · | 11 | 23* | -1 | -4
O=C(CN(Cc1ccco1)C(=O)CNS(=O)(=O)c1ccc(Cl)cc1)NCc1ccco1 | · | · | -16 | · | 20 | 55* | -2 | -8
Cc1c(/C(O)=C2/C(=O)C(=O)N(Cc3cccnc3)C2c2ccccn2)cnn1-c1ccccc1 (stereo not given) | 55* | 10 | 6 | 64* | -76* | 75* | 24* | 30*
Cc1ccc(N2C(=O)CC(N3CCN/C3=C3\CC/C(=C\c4ccccc4)C3=O)C2=O)cc1 (stereo not given) | -3 | 16 | -4 | -2 | 2 | 18* | 6 | -5
Cc1c(Cl)cccc1NC(=O)CCCn1cnc([N+](=O)[O-])n1 | 1 | -2 | 0 | 12 | 0 | 18* | 2 | -4
COC(=O)C[C@H]1CC[C@@H](NC(=O)C2CC2)[C@@H](CO)O1 | · | · | -3 | · | · | · | · | ·
Cc1cccc(C)c1NC(=O)C1(C)CSCC(=O)N1CCC(C)C (stereo not given) | · | · | -15 | · | · | · | · | ·
CNC(=O)C[C@H]1C(=O)N(CCc2ccccc2)C[C@@H]1CSC | · | · | -19 | · | · | · | · | ·
CCCOC(=O)Nc1ccc(N2CCCCC2)cc1 | -49 | 38 | 34 | 30 | 23 | 21* | 34* | 21*
Cc1ccc(C(=O)NC2CCCCCCC2)c(Cl)c1 | · | · | 61* | · | 11 | 42* | 63* | 53*
O=C(COC(=O)c1ccc(F)cc1F)Nc1cc(S(=O)(=O)N2CCOCC2)ccc1Cl | · | · | -16 | · | · | · | · | ·
COc1cccc(/C=C2\Oc3ccc(O)cc3C2=O)c1O | · | · | 65* | · | 9 | 17* | 33* | 34*
Cc1sc2ncnc(SCC(=O)c3ccc(O)cc3O)c2c1C | · | 17 | -3 | · | 5 | 19* | -10 | -11
Cc1cc2nc(-c3ccc(Cl)cc3)c(Cc3ccsc3)n2c(C)c1Br | · | · | 3 | · | · | · | · | ·
O=C(/C=C/c1c(F)cccc1Cl)c1ccc(O)cc1 | · | 13 | 21 | · | 14 | 24* | 6 | -28
O=C(Nc1ccc(Br)cc1F)c1nc[nH]c1C(=O)N1CCc2ccccc2C1 | · | · | 6 | · | · | · | · | ·
CCOc1ccc(C(=O)Nc2cccc(C(=O)O)c2C)cc1Cl | 51* | 14 | 8 | 75* | -45 | 88* | 92* | 68*
O=C(CN1C(=O)CCC1=O)NNc1ccc2ccccc2c1 | 3 | 43 | 20 | -5 | · | 26* | 13 | -13
CCC1CCCCN1C(=O)CCCOc1ccccc1 (stereo not given) | -24 | 5 | 8 | -6 | -27 | 37* | 39* | 24*
